Reference: PubChem BioAssay (NCATS)
Results filed as inconclusive are left out. A call without a number means that no potency is given here. Values without a mark were called inactive. Active and inactive are the calls of the source. Calls come from the whole dose curve; as a rule, active = well fitted cell-killing curve with a large enough effect; inconclusive = small, poorly fitted or top-dose-only effect, or effect the other way; inactive = flat fitted curve, though single readings scatter.

Experiments:
Assay in all cases: Primary qHTS to identify gynecologic anti-cancer compounds using libraries of approved drugs and bioactive compounds (AID 1345084); note: nearly all actives have a fitted effect of over 55% in size
Settings in all cases: Gynecologic cancer cell panel viability, ATPlite luminescence, 48 h; series mostly up to 57.5 µM
OV90 = tested on: OV90
Method in brief: (§1)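 In this quantitative HTS, cell killing is estimated from loss of ATP-dependent luciferase light. Cells see five compound concentrations over a 48 h exposure.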

PA-1 = tested on: PA-1
Method in brief: as §1

SKOV3 = tested on: SKOV3
Method in brief: as §1

Tov-21-G = tested on: Tov-21-G
Method in brief: as §1

Tov112D = tested on: Tov112D
Method in brief: as §1
Potency is the fitted concentration of half-maximal effect.

Row | SMILES | Potency (OV90) | Potency (PA-1) | Potency (SKOV3) | Potency (Tov-21-G) | Potency (Tov112D) | activity change, negative = cytotoxicity (OV90) | activity change, negative = cytotoxicity (PA-1) | activity change, negative = cytotoxicity (SKOV3) | activity change, negative = cytotoxicity (Tov-21-G) | activity change, negative = cytotoxicity (Tov112D)
1 | CC(C)(C)c1cc(Br)cc([C@H](CC(=O)O)NC(=O)CNC(=O)c2cc(O)cc(NC3=NCC(O)CN3)c2)c1 (stereo not given in full) | inactive | inactive | inactive | inactive | inactive |  |  |  |  | 
2 | C=C1C[C@]23C[C@H]1CC[C@H]2[C@]1(C)CCC[C@@](C)(C(=O)O)[C@H]1[C@@H]3C(=O)O | inactive | inactive | inactive | inactive | inactive |  |  |  |  | 
3 | C[C@@H]1O[C@@H](O[C@H]2[C@H](O)[C@@H](O[C@@H]3O[C@H](CO)[C@@H](O)[C@H](O[C@@H]4O[C@H](CO)[C@@H](O)[C@H](O)[C@H]4O)[C@H]3O)[C@H](O[C@H]3CC[C@@]4(C)C(=CC[C@@H]5C4CC[C@@]4(C)C5C[C@@H]5OC6(CC[C@@](C)(CO[C@@H]7O[C@H](CO)[C@@H](O)[C@H](O)[C@H]7O)O6)[C@@H](C)[C@@H]54)C3)O[C@@H]2CO)[C@H](O)[C@H](O)[C@H]1OC1OC(CO)C(O)C(O)C1O (stereo not given in full) |  |  |  |  |  | -1.64% [at 6.55 µM] | 10.2% [at 6.55 µM] | -3.09% [at 6.55 µM] | -0.0744% [at 6.55 µM] | 5.26% [at 6.55 µM]
4 | CC(=O)O[C@@H]1[C@@H](CO)O[C@@](CO)(O[C@H]2O[C@H](COC(=O)/C=C/c3ccccc3)[C@@H](O)[C@H](O)[C@H]2O)[C@H]1O | inactive | inactive | inactive | inactive | inactive |  |  |  |  | 
5 | CCCOC(c1cc2nccc(C(=O)O)c2[nH]1)c1ccccc1Cl (stereo not given) | inactive | inactive | inactive | inactive | inactive |  |  |  |  | 
6 | C[C@@H]1O[C@@H](O[C@@H]2[C@@H](O[C@@H]3O[C@@H](C)[C@H](O[C@@H]4OC[C@H](O)[C@H](O[C@@H]5OC[C@@H](O)[C@H](O)[C@H]5O)[C@H]4O)[C@@H](O[C@@H]4OC[C@](O)(CO)[C@H]4O)[C@H]3O)[C@H](OC(=O)[C@]34CCC(C)(C)C[C@H]3C3=CCC5[C@@]6(C)C[C@H](O)[C@H](O[C@@H]7O[C@H](CO[C@@H]8OC[C@H](O)[C@H](O)[C@H]8O)[C@@H](O)[C@H](O)[C@H]7O)C(C)(C)C6CC[C@@]5(C)[C@]3(C)C[C@H]4O)OC[C@H]2O)[C@H](O)[C@H](O)[C@H]1O (stereo not given in full) |  |  |  |  |  | 10.7% [at 6.55 µM] | 18.2% [at 6.55 µM] | 4.47% [at 6.55 µM] | -2.27% [at 6.55 µM] | 7.07% [at 6.55 µM]
7 | C=CC(C)(C)c1[nH]c2cc3c(cc2c1CC1NC(=O)C2CCCN2C1=O)C=CC(C)(C)O3 (stereo not given) | inactive | inactive | inactive | inactive | inactive |  |  |  |  | 
8 | CC1(C)C[C@H](O)C[C@@]2(C)OC(=O)C=C12 | inactive | inactive | inactive | inactive | inactive |  |  |  |  | 
9 | CC(C)O[C@@H]1O[C@H](CO)[C@@H](O)[C@H](O)[C@H]1O | inactive | inactive | inactive | inactive | inactive |  |  |  |  | 
10 | COc1ccccc1NC(=O)OCC1CCN(C(=O)OC(C)(C)C)CC1 | inactive | inactive | inactive | inactive | inactive |  |  |  |  | 
11 | O=C(O)[C@H](Cc1ccc(Nc2nccc3ccncc23)cc1)NC1=C(Br)C(=O)C12CCCCC2 | inactive | inactive | inactive | inactive | inactive |  |  |  |  | 
12 | CC1=C(C)C(=O)OC(C(C)C2CCC3C4CC=C5CC(OC6OC(COC7OC(CO)C(O)C(O)C7O)C(O)C(O)C6O)CC(O)C5(C)C4CCC23C)C1 (stereo not given) | inactive | inactive | inactive | inactive | inactive |  |  |  |  | 
13 | Cc1onc(C(=O)N2CCN(C(c3ccc(Cl)cc3)c3ccc(Cl)cc3)CC2)c1[N+](=O)[O-] | inactive | 8.91 µM (active) | 7.94 µM (active) | 1.12 µM (active) | 7.94 µM (active) |  |  |  |  | 
14 | COc1cc(C)c(C(=O)O[C@H]2[C@@H](OC(C)=O)[C@H](n3ccc(=O)[nH]c3=O)O[C@@H]2CO)c(OC)c1 | inactive | inactive | inactive | inactive | inactive |  |  |  |  | 
15 | CCO[C@@H]1OC(=O)C[C@@H]1NC(=O)[C@@H]1CCCN1C(=O)[C@@H](NC(=O)c1ccc(N)c(Cl)c1)C(C)(C)C | inactive | inactive | inactive | inactive | inactive |  |  |  |  | 
16 | Nc1ncnc2c1nc(N)n2[C@@H]1O[C@H](CO)[C@@H](O)[C@H]1O | 3.55 µM (active) | 4.47 µM (active) | 3.16 µM (active) | 3.16 µM (active) | 3.55 µM (active) |  |  |  |  | 
